Composite z-score and z-score data for eight compounds are collected here from PubChem BioAssay.

Activity calls are given as the source filed them.

The subject of assay [1] is Plasmodium falciparum Sir2 (PF13_0152, Sir2A). As to the kind of experiment: pfSir2 binders on small-molecule microarrays, primary screen, biochemical, small-molecule microarray, 635 nm fluorescence (AID 1098).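 Further: score merges spot fluorescence intensity with its signal-to-noise ratio.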 Conditions: small-molecule microarray binding, fluorescence 635 nm; higher = more signal.
Assay [2] is described as follows: small-molecule microarray binders of probe aDKK1, primary screen, biochemical, biotinylated probe, 635/667 nm fluorescence (AID 1099).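 Further: score merges 667nm spot fluorescence with signal to noise across triplicate slides.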 Conditions: higher = more signal.
A short description of assay [3]: small-molecule microarray binders of probe aCHRDL2, primary screen, biochemical, biotinylated probe, 635/667 nm fluorescence (AID 1100). Conditions: higher = more signal.
The nature of assay [4]: splicing luciferase reporter signal modulators, primary screen, spliceosome inhibition project, cell-based, HEK293, splice +/- reporter (AID 1101).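 Further: HEK293 cells carrying a splicing-competent luciferase reporter gene; test concentration not given here.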 Conditions: luminescence, 24 h, higher = more signal, called active from +8 up or from −8 down.
The target in assay [5] is Fibroblast growth factor 10 (Homo sapiens) (UniProt O15520). As to the kind of experiment: FGF10 binders on small-molecule microarrays, primary screen, biochemical, small-molecule microarray, 635 nm fluorescence (AID 1102). Conditions: FGF10 binding, fluorescence 635 nm, higher = more signal.
Assay [6] has as its system glycogen synthase kinase-3 (GSK3A per assay name; protocol says GSK3B). In words: GSK3 binders on small-molecule microarrays, primary screen, biochemical, small-molecule microarray, 635 nm fluorescence, GSK3A (AID 1103). Further: the record names both GSK3A and GSK3B. Conditions: small-molecule microarray binding, fluorescence 635 nm; higher = more signal.
For assay [7], the target named is Epidermal growth factor receptor (Homo sapiens) (UniProt P00533). In words: EGFR binders on small-molecule microarrays, primary screen, biochemical, small-molecule microarray, 635 nm fluorescence (AID 1104).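 Further: score merges 667 nm emission intensity with spot signal to noise over triplicate slides.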 Conditions: EGFR binding, higher = more signal.
Assay [8] deals with Follistatin-related protein 3 (Homo sapiens) (UniProt O95633). As to the kind of experiment: FSTL3 binders on small-molecule microarrays, primary screen, biochemical, small-molecule microarray, 635 nm fluorescence (AID 1105).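 Further: score merges emission near 667 nm and signal to noise per printed spot across three slides.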 Conditions: FSTL3 binding, higher = more signal.
Assay [9] concerns the target Dickkopf-related protein 1 (Homo sapiens) (UniProt O94907). In words: DKK1 binders on small-molecule microarrays, primary screen, biochemical, small-molecule microarray, 635 nm fluorescence scan (AID 1106).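 Further: score merges emission near 667 nm with signal to noise over three replicate slides.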 Conditions: DKK1 binding, higher = more signal.
Assay [10] has as its system Inhibin beta A chain (activin A). In words: INHBA (activin A) binders on microarrays, primary screen, biochemical, small-molecule microarray, 635 nm fluorescence scan (AID 1107).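 Further: mouse activin A protein probed at 4.33 µg/mL on printed slides; score merges bound-protein fluorescence near 667 nm with spot signal-to-noise.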 Conditions: small-molecule microarray binding, higher = more signal.
For assay [11], the system named is Human papillomavirus type 1a protein E7 (residues 44-93). As to the kind of experiment: HPV1a E7 fragment binders on microarrays, primary screen, biochemical, small-molecule microarray, residues 44-93, 635 nm fluorescence (AID 1108).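 Further: E7 fragment applied at 1 µg/mL in TBST for 1 h at 4 C; score combines spot fluorescence with its signal to noise ratio.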 Conditions: small-molecule microarray binding, fluorescence 635 nm; higher = more signal.
Assay [12] in a line: modulators of HCV replicon luciferase signal, primary screen, HCV replication inhibitor project, Huh7 cells, luciferase reporter (AID 1109).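 Further: huh7 hepatoma cells harbouring a luciferase neomycin HCV replicon reporter; luciferase luminescence as measure of HCV replicon replication; test concentration not given here.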 Conditions: 48 h, higher = more signal.
The target in assay [13] is Left-right determination factor 2 (Homo sapiens) (UniProt O00292). In words: LEFTY2 binders on small-molecule microarrays, primary screen, biochemical, small-molecule microarray, 635 nm fluorescence scan (AID 1110). Conditions: LEFTY2 binding, higher = more signal.
For assay [14], the target named is Calmodulin-1 (Homo sapiens) (UniProt P0DP23). As to the kind of experiment: CALM1 binders on microarrays, EGTA buffer, profiling panel, biochemical, small-molecule microarray, Cy5-labelled CALM1 (AID 1111).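 Further: labelled calmodulin applied in Tris saline Tween buffer holding calcium plus EGTA and DTT.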 Conditions: Cy5-CALM1 binding fluorescence, higher = more signal.
Assay [15] shares this target. As to the kind of experiment: calcium-bound CALM1 binders on microarrays, profiling panel, artefact control for SMM control-protein annotation, biochemical, small-molecule microarray, Cy5-labelled CALM1, plus calcium (AID 1112).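 Further: score merges spot fluorescence with signal to noise from triplicate slides.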 Conditions: Cy5-CALM1 binding fluorescence, higher = more signal.
The nature of assay [16]: small-molecule microarray binders of probe aWnt5a, primary screen, biochemical, biotinylated probe, 635/667 nm fluorescence (AID 1113).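 Further: score merges 667 nm fluorescence intensity with signal-to-noise per printed feature.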 Conditions: higher = more signal.
Assay [17] in a line: small-molecule microarray binders of probe aShh, primary screen, biochemical, biotinylated probe, 635/667 nm fluorescence (AID 1114).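 Further: probe is biotin-labelled aShh protein from a stem cell growth factor screen; measures binding of labelled protein to compounds printed on the slide; score merges feature fluorescence at 667 nm with signal-to-noise.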 Conditions: higher = more signal.
Assay [18] can be described thus: small-molecule microarray binders of probe aNog, primary screen, biochemical, biotinylated probe, 635/667 nm fluorescence (AID 1115).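 Further: probe is biotinylated aNog protein used at 0.15 µg/mL for 1 h at 4 C; z-score combines 667 nm fluorescence of each spot with its signal to noise.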 Conditions: higher = more signal.
Assay [19] concerns the target Torsin-1A-interacting protein 1 (Homo sapiens) (UniProt Q5JTV8). In words: LAP1 binders from COS7 cell lysate, primary screen, small-molecule microarray, 635/667 nm fluorescence (AID 1116). Conditions: COS7-hLAP1 lysate binding, 635 nm fluorescence, higher = more signal.
Assay [20] deals with Alpha-bungarotoxin (Bungarus multicinctus) (UniProt P60615). As to the kind of experiment: alpha-bungarotoxin binders on microarray, profiling panel, artefact control for SMM control protein annotation, biochemical, small-molecule microarray, Alexa647 label, 635/667 nm fluorescence (AID 1117). Conditions: alpha-BTX-A647 binding fluorescence, higher = more signal.
Chain of Alpha-bungarotoxin (Bungarus multicinctus) (P60615 whole entry, looked up): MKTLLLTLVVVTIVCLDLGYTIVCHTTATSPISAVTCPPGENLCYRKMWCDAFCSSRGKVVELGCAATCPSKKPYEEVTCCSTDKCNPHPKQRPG

Chain of Follistatin-related protein 3 (Homo sapiens) (O95633 whole entry, looked up): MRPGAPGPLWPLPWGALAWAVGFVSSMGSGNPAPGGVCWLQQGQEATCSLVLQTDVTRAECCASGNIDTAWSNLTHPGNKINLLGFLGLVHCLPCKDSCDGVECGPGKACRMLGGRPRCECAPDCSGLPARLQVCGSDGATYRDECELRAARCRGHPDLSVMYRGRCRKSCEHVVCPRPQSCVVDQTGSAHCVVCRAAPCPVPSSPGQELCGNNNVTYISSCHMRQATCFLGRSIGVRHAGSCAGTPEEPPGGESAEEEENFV
Chain of Dickkopf-related protein 1 (Homo sapiens) (O94907 whole entry, looked up): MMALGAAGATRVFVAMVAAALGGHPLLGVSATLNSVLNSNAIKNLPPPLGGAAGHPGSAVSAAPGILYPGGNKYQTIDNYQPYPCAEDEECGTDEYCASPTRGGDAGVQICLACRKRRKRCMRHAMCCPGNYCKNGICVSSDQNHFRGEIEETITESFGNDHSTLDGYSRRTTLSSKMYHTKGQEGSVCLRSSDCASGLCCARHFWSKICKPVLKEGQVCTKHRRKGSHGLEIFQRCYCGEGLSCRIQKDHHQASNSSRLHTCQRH
Chain of Fibroblast growth factor 10 (Homo sapiens) (O15520 whole entry, looked up): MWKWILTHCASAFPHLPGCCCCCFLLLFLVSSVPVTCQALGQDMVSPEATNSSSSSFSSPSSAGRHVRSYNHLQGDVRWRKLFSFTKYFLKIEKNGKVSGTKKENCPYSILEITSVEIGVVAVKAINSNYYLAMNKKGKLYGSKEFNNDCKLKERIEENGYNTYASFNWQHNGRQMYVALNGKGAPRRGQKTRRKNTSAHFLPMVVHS
Chain of Left-right determination factor 2 (Homo sapiens) (O00292 whole entry, looked up): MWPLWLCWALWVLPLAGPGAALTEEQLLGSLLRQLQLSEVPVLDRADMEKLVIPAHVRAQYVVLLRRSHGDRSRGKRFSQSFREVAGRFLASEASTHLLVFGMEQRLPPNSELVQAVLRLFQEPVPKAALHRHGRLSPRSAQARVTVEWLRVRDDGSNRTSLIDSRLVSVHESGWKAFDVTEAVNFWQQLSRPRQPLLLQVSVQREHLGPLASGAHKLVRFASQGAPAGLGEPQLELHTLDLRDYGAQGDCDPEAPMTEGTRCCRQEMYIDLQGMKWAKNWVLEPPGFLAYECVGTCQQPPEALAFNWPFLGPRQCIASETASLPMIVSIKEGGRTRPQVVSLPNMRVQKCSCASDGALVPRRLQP
Chain of Torsin-1A-interacting protein 1 (Homo sapiens) (Q5JTV8 whole entry, looked up): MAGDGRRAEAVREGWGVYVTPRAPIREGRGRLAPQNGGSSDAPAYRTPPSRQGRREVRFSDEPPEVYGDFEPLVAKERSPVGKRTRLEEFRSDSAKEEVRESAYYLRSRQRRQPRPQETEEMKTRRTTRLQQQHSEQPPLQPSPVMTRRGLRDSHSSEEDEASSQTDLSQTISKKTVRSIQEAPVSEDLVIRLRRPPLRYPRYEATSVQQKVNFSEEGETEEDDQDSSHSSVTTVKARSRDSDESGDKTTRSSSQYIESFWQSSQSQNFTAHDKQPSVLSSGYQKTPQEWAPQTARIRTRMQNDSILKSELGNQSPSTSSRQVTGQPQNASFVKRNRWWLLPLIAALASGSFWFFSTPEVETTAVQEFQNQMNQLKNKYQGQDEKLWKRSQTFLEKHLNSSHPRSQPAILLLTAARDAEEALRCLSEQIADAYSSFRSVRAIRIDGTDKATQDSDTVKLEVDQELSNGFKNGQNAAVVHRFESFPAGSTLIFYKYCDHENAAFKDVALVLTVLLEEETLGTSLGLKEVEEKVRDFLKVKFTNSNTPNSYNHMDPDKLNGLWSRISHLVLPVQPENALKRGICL
Chain of Epidermal growth factor receptor (Homo sapiens) (P00533 whole entry, looked up): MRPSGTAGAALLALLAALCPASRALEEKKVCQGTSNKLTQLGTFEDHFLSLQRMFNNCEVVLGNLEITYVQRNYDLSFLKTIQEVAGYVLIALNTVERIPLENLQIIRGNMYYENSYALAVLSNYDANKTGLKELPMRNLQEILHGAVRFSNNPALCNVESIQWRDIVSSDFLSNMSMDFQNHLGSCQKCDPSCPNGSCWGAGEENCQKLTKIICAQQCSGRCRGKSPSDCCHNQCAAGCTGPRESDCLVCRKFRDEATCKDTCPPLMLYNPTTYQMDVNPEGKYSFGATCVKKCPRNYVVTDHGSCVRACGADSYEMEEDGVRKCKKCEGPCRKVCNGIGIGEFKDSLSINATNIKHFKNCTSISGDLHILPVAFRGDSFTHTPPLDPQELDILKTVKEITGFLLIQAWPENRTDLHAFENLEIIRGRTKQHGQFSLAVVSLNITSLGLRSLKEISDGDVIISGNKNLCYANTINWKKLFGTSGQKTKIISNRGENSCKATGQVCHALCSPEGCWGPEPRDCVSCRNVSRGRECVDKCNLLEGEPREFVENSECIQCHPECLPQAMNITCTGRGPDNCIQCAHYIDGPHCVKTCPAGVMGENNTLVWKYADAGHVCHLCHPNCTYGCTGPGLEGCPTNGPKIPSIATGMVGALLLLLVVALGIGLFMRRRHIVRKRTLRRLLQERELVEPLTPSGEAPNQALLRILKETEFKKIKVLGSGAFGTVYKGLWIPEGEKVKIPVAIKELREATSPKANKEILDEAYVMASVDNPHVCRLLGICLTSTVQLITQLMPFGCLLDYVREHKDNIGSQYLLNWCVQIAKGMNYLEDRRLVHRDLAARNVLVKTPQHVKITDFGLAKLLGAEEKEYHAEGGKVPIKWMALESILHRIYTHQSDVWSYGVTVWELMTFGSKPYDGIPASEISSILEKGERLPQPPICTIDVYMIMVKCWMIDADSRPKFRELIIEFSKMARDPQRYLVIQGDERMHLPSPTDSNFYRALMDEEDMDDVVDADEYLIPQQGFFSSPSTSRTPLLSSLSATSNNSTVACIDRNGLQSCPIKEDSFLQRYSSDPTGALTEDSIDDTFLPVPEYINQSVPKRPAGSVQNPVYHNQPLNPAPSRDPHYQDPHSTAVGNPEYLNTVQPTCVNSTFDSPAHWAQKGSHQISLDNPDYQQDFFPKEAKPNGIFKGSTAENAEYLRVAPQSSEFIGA

As to `CCOC(=O)[C@H](Cc1ccccc1)NC(=O)CCC1CC(OC(=O)NCc2ccc3c(c2)OCO3)CC2(CCCC(COC(=O)NCCc3ccc(Cl)cc3)O2)O1` (stereo not given in full), the composite z-score in [1] is 0.667; in assay [2], -0.188; in assay [3], -0.509; in assay [5] it was 0.471; in assay [6], 1.27; in [7], 0.549. For the same compound, the composite z-score in assay [8] was 0.69; in assay [9], 0.531; in [10], 0.0209; in assay [11], 1.14; in assay [13], 0.619; in [14], 0.534. Besides, the composite z-score was -0.397 in assay [15]; -0.124 in assay [16]; 0.0756 in assay [17]; 0.0308 in [18]; -0.0764 in assay [19]; 0.337 in [20]. The z-score in [4] is -2.3 (inactive); in assay [12], 0.615.
With `CCN1C(=O)[C@H]2[C@H]3[C@H](O)[C@H](O)CC(=NOC(C)CN4CCCc5nc(C)c(C)cc54)[C@@H]3CC[C@H]2C1=O` (stereo not given in full), the composite z-score is 0.333 in [1]; 0.0478 in assay [2]; -0.598 in assay [3]; 0.784 in assay [5]; 0.901 in [6]; 0.692 in assay [7]. Besides, the composite z-score in assay [8] is 0.783; in [9], 0.713; in [10], 0.907; in assay [11] it was 0.562; in [13] it was 0.803; in assay [14], -0.528. The composite z-score in [15] is -1.03; in [16], -0.0478; in assay [17] it was 0.275; in assay [18], 0.182; in assay [19] it was 0.304; in assay [20], -0.0882. The results for the z-score in assay [4] and in assay [12] were 0.189 (inactive) and -1.21, respectively.
On to `COc1cccc([C@H](O)Cn2cc(-c3ccc(CON=C(C)C)cc3)nn2)c1`, for which the composite z-score was -0.548 in assay [1]; -0.122 in assay [2]; -0.0514 in [3]; 0.155 in assay [5]; -0.559 in assay [6]; -0.392 in assay [7]. For the same compound, the composite z-score in [8] is -0.549; in assay [9] it was -0.115; in [10], 0.575; in assay [11] it was -1.42; in [13], 0.323; in assay [14] it was -0.851. The composite z-score in assay [15] is -0.679; in assay [16] it was 0.123; in [17], -0.229; in assay [18], -0.172; in assay [19] it was 0.56; in assay [20], -0.713. The figures for the z-score in assay [4] and in assay [12] were 0.62 (inactive) and -0.657, respectively.
As for `C#CCCCON=C1[C@H]2CCn3c(=O)n(Cc4cc5c(cc4Cl)OCO5)c(=O)n3[C@H]2[C@H](O)[C@@H]2O[C@H]12`, the composite z-score was 0.216 in [1]; -0.23 in assay [2]; -0.648 in assay [3]; 0.914 in assay [5]; 0.557 in assay [6]; 0.664 in assay [7]. Also, the composite z-score in assay [8] is 0.641; in assay [9], 0.541; in assay [10], 0.0951; in assay [11] it was 0.493; in [13], 0.711; in assay [14], -0.692. The composite z-score in [15] was -1.22; in assay [16], -0.129; in assay [17], -0.273; in [18] it was -0.162; in assay [19], 0.526; in [20] it was 0.499. Moreover, the results for the z-score in [4] and in [12] were -0.0845 (inactive) and 0.113, respectively.
Turning to `COC(=O)[C@H](C)NC(=O)CCC1CC(OC(=O)NCc2ccc3c(c2)OCO3)CC2(CCCC(COC(=O)NCCc3ccc(Cl)cc3)O2)O1` (stereo not given in full), the composite z-score is 0.207 in assay [1]; -0.146 in assay [2]; -0.589 in [3]; 0.382 in [5]; 0.591 in assay [6]; 0.351 in [7]. Besides, the composite z-score in assay [8] is 0.762; in assay [9] it was 1.87; in assay [10], 0.219; in assay [11] it was 0.536; in [13] it was 1.13; in [14], -0.209. Further, the composite z-score in assay [15] is -0.97; in assay [16] it was -0.0367; in [17], 0.0893; in assay [18], -0.111; in assay [19] it was 0.288; in [20], 0.202. For the same compound, the z-score in assay [4] is -0.51 (inactive); in assay [12], -0.562.
In the case of `CC(C)(C)N1C(=O)[C@H]2[C@H]3[C@H](O)[C@H](O)CC(=NOC[C@@H](O)COCc4ccco4)[C@H]3CC[C@H]2C1=O`, the composite z-score was 0.732 in assay [1]; 0.486 in assay [2]; 0.708 in assay [3]; 0.207 in assay [5]; -0.274 in assay [6]; -0.284 in assay [7]. For the same compound, the composite z-score in assay [8] is -0.28; in assay [9] it was -0.0956; in assay [10], 0.0091; in assay [11], 0.39; in assay [13] it was -0.203; in [14] it was -0.0051. For the same compound, the composite z-score in [15] was -0.333; in assay [16] it was -0.147; in [17], -0.0471; in assay [18] it was 0.0868; in [19], 0.706; in assay [20], 1.15. Also, the values for the z-score in assay [4] and in [12] were 1.13 (inactive) and 0.61, respectively.
`C#CCCCON=C1C[C@@H](O)[C@@H](O)[C@@H]2[C@@H]3C(=O)N(C4CCCCC4)C(=O)[C@@H]3CC[C@@H]12`: the composite z-score in assay [1] is 0.369; in assay [2], 0.0266; in assay [3] it was -0.287; in assay [5], 0.743; in assay [6], -0.0432; in assay [7], 0.336. Moreover, the composite z-score in assay [8] was 0.556; in assay [9], 0.692; in [10], 0.265; in assay [11], 0.428; in assay [13] it was 0.321; in assay [14], -0.346. The composite z-score in [15] was -0.342; in assay [16] it was -0.0685; in [17], -0.212; in assay [18], -0.494; in assay [19], 0.366; in assay [20], 0.281. Further, the z-score was 0.466 (inactive) in assay [4] and -0.0098 in [12].
For the compound `CC(C)CON=C1C[C@@H](O)[C@@H](O)[C@@H]2[C@@H]3C(=O)N(C(C)(C)C)C(=O)[C@@H]3CC[C@@H]12`, the composite z-score is 1.08 in assay [1]; -0.58 in [2]; -1.35 in assay [3]; 0.156 in assay [5]; 1.25 in [6]; 0.85 in assay [7]. For the same compound, the composite z-score was 0.85 in assay [8]; 1.95 in [9]; 0.418 in assay [10]; -0.219 in assay [11]; 1.1 in [13]; -1.39 in assay [14]. For the same compound, the composite z-score was -2.27 in assay [15]; -0.178 in [16]; -0.229 in assay [17]; -0.158 in assay [18]; 0.0031 in assay [19]; -0.718 in assay [20]. Besides, the values for the z-score in [4] and in assay [12] were -1.15 (inactive) and -0.851, respectively.
